From PubChem BioAssay
BLM helicase inh = qHTS Assay for Inhibitors of Bloom's syndrome helicase (BLM) | Potency, µM (doses to about 56.1 µM), for inactives: at the top dose activity change, negative = inhibition, usual class: inhibitors | 350,000 tested, 0.2% active | recombinant BLM DNA unwinding, fluorescence dequenching | RecQ-like DNA helicase BLM (Homo sapiens), P54132;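 note: plate controls were vehicle for no effect and no enzyme for full effect; nearly all actives have a fitted effect of over 35% in size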
RECQ1 helicase = qHTS Assay for Inhibitors of RecQ-Like Dna Helicase 1 (RECQ1) | ATP-dependent DNA helicase Q1 (Homo sapiens), P46063 | RECQ1 DNA unwinding, red fluorescence kinetic read | Potency, µM (titrated, usually from 57.3 µM), inactives show at the top dose activity, negative = inhibition, most hits filed as inhibitors | 240,000 tested, 0.54% active;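 note: plate controls were vehicle for no effect and no enzyme for full effect; nearly all actives have a fitted effect of over 30% in size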
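RECQ1T1 50 nM; forked duplex (20 bp + 30-nt ss tails) 200 nM, ATP 2 mM final; pH 8.0, 2 mM MgCl2, 2.5 ug/ml poly(dI-dC); 15 min compound preincubation; discontinuous kinetic read over 2 h at RT.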
FEN1 inh = qHTS Assay for the Inhibitors of Human Flap endonuclease 1 (FEN1). Recombinant FEN1 flap cleavage, fluorescence, 15 min. Potency, µM (top dose mostly 114 µM), inactives show at the top dose activity change, negative = inhibition, most hits filed as inhibitors. 390,000 tested, 0.35% active. AID 588795, 2011; note: nearly all actives have a fitted effect of over 65% in size
Target sequence (P39748 whole entry, looked up): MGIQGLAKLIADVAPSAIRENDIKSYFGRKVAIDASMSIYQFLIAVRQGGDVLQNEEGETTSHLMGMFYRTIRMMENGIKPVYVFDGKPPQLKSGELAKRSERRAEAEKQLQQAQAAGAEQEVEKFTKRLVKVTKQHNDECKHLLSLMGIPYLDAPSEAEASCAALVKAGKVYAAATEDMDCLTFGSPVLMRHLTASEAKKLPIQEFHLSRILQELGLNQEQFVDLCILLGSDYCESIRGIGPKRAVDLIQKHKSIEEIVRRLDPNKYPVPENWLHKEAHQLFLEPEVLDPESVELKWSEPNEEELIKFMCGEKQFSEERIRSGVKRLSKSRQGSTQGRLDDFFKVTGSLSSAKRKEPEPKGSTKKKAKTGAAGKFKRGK
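Steps: FEN1 (10 nM) dispensed; compound added by pin tool; 15 min at room temperature; substrate added to 50 nM final; reads at 0 min and 15 min; data normalized and fitted (four-parameter Hill).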
TDP1 block = qHTS Assay for Inhibitors of Tyrosyl-DNA Phosphodiesterase (TDP1). AID 485290, 2010. recombinant TDP1, AlphaScreen DNA substrate cleavage. Tyrosyl-DNA phosphodiesterase 1 (Homo sapiens), Q9NUW8. Potency, µM (titrated, usually from 130 µM), for the others: at the highest dose activity change, negative = inhibition, hits mostly inhibitors. 350,000 tested, 0.28% active; note: nearly all actives have a fitted effect of over 40% in size
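Steps: enzyme plus compound, 15 min RT; add biotin/phosphotyrosine-FITC oligonucleotide (15 nM final), react 5 min; add donor/acceptor beads (10 ug/ml final), 10 min; read AlphaScreen. Tdp1 at 1 nM final.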
APEX1 inh = qHTS Assay for Inhibitors of the Human Apurinic/apyrimidinic Endonuclease 1 (APE1); DNA repair nuclease/redox regulator APEX1 (Homo sapiens), P27695; recombinant APE1, TAMRA/BHQ-2 abasic DNA cleavage fluorescence; Potency, µM (doses to about 65.8 µM), without a hit: at the highest dose activity change, negative = inhibition, hits mostly inhibitors; 350,000 tested, 0.35% active; AID 2517, 2012;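 note: plate controls were vehicle for no effect and reference inhibitor for full effect; nearly all actives have a fitted effect of over 55% in size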
Target sequence (P27695 whole entry, looked up): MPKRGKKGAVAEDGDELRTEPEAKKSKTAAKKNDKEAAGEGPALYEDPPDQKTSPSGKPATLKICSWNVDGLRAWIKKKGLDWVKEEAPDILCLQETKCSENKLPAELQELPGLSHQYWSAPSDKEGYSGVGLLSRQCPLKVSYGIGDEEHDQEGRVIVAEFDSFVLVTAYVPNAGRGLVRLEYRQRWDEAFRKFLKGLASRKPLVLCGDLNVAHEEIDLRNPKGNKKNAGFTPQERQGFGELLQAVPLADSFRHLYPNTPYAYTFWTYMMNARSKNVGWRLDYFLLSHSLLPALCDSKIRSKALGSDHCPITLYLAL
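0.75 nM APE1 + cpd, 15 min RT; start w/ 50 nM TAMRA/BHQ-2 THF-abasic dsDNA; kinetic fluor 525/598 nm ×3 reads @60 s; Δ(read3−read1); normalized to DMSO and NSC13755 control wells.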
Numbers without * were called inactive; ! = not confirmed by another sample; [ ] = another dose, or the depositor's remark. Rows were chosen to be rich in hits. Some 0.92% of all compounds tested hit in one or more screens of this group. Calls come from the whole dose curve; as a rule, active = well fitted curve in the direction sought with a large enough effect; inconclusive = small, poorly fitted or top-dose-only effect, or another doubt; inactive = no such curve, though single readings can be large; an effect the other way counts as inactive or inconclusive. Unless noted, % is set by controls: 0 for no effect and ±100 for the full control effect; potency is the fitted concentration of half-maximal effect.

What do the screens show for `O=C(CCS(=O)(=O)c1ccc(Br)cc1)NCc1ccc(F)cc1`?
BLM helicase inh: 0%; FEN1 inh: -1%; TDP1 block: 50µM*; APEX1 inh: 6%

How did Cc1[nH][nH]c(=O)c1C(c1ccc(-c2ccc(F)cc2)o1)c1c(C)[nH][nH]c1=O do in these assays?
BLM helicase inh: -22%; RECQ1 helicase: 7%; FEN1 inh: 0%; TDP1 block: 10%; APEX1 inh: -8%

What do the screens show for `CC(=O)OC[C@@H]1O[C@@H](O/N=C2/C[C@@H](O)[C@@H](O)[C@@H]3[C@@H]4C(=O)N(Cc5ccccc5)C(=O)[C@H]4CC[C@H]23)[C@H](OC(C)=O)[C@H](OC(C)=O)[C@@H]1OC(C)=O`?
BLM helicase inh: 3%[12.4 µM]; RECQ1 helicase: inactive[11.5 µM]; TDP1 block: 7%[21 µM]; APEX1 inh: 14%[12.4 µM]

What do the screens show for `CCCN(C(=O)c1cccc(-n2cccc2)c1)c1c(N)n(Cc2ccccc2)c(=O)[nH]c1=O`?
FEN1 inh: -6%; TDP1 block: 45µM*; APEX1 inh: 6.7µM*

How did NCCCC[C@H](N)C(=O)N[C@@H](CCCN=C(N)N)C(=O)N1CCC[C@H]1C(=O)N1CCC[C@H]1C(=O)NCC(=O)N[C@@H](Cc1ccccc1)C(=O)N[C@@H](CO)C(=O)N1CCC[C@H]1C(=O)N[C@@H](Cc1ccccc1)C(=O)O do in these assays?
BLM helicase inh: 1%; RECQ1 helicase: -9%; TDP1 block: 6%; APEX1 inh: -4%

How did CC[C@H](C)[C@H](NC(=O)CNC(=O)[C@H](CCCNC(=N)N)NC(=O)[C@H](CO)NC(=O)[C@H](C)NC(=O)[C@H](Cc1ccc(O)cc1)NC(=O)[C@H](Cc1c[nH]c2ccccc12)NC(=O)[C@H](C)NC(=O)[C@@H]1CCCN1C(=O)[C@H](CC(N)=O)NC(=O)[C@@H](NC(=O)[C@H](CC(=O)O)NC(=O)[C@@H]1CCCN1C(=O)[C@@H](N)[C@@H](C)O)[C@@H](C)CC)C(=O)N[C@@H](CCCNC(=N)N)C(=O)N1CCC[C@H]1C(=O)N[C@H](C(=O)NCC(=O)N[C@@H](CCCNC(=N)N)C(=O)N[C@@H](Cc1ccccc1)C(N)=O)C(C)C do in these assays?
BLM helicase inh: -12%; RECQ1 helicase: -3%; TDP1 block: 11%; APEX1 inh: 13%

Results for CCn1c(/C=C/c2ccccc2[N+](=O)[O-])nc2ccccc2c1=O ?
BLM helicase inh: -8%; RECQ1 helicase: -4%; FEN1 inh: 1%; TDP1 block: 9%; APEX1 inh: -5%

What do the screens show for `C=CCOC(=O)C1C(=O)CC(C)(O)C(C(=O)OCC=C)C1c1ccc(OCC)cc1` (configuration not stated)?
BLM helicase inh: -1%; RECQ1 helicase: -11%; FEN1 inh: 0%; TDP1 block: 1%; APEX1 inh: 0%

Results for COc1ccc2cc(C(=O)Nc3ccccc3)sc(=O)c2c1OC ?
BLM helicase inh: -10%; RECQ1 helicase: 5%; FEN1 inh: 1%; TDP1 block: 16µM*; APEX1 inh: 1%

What do the screens show for `CNc1ncncc1-c1ccccc1OC`?
BLM helicase inh: 1%; RECQ1 helicase: -3%; TDP1 block: 28µM*; APEX1 inh: 4%

What do the screens show for `N#Cc1cccc(-c2csc(N3CCC(C(N)=O)CC3)n2)c1`?
APEX1 inh: -10%

Results for COc1ccc(/C=C/C(=O)NCC(=O)N=Nc2c(O)[nH]c3ccc([N+](=O)[O-])cc23)cc1 ?
BLM helicase inh: inconclusive; FEN1 inh: inconclusive; TDP1 block: 50µM*; APEX1 inh: inconclusive

What do the screens show for `COCCN(C(=O)COC(=O)Cc1coc2cc3c(cc12)CCC3)c1c(N)n(Cc2ccccc2)c(=O)[nH]c1=O`?
FEN1 inh: 3%; TDP1 block: 13µM*; APEX1 inh: 9.5µM*

Results for Cc1cc(-c2ccc(S(=O)(=O)N3CCN(c4ccc(Cl)cc4)CC3)s2)on1 ?
BLM helicase inh: -5%; FEN1 inh: 0%; TDP1 block: 0%

What do the screens show for `CCCc1c(OCC(O)COc2ccc3c(=O)cc(C(=O)O)oc3c2CCC)ccc(C(C)=O)c1O` (configuration not stated)?
BLM helicase inh: -19%; RECQ1 helicase: -7%; TDP1 block: 4%; APEX1 inh: -2%

Results for C/C(CC(=O)N1CCN(C=O)CC1)=N\NC(=O)c1cc2ccccc2cc1O ?
BLM helicase inh: -8%; RECQ1 helicase: 28µM*; FEN1 inh: -2%; TDP1 block: 6%; APEX1 inh: -8%

How did O=C(Nc1scc(-c2ccc(F)cc2)c1C(=O)O)c1ccco1 do in these assays?
BLM helicase inh: 1%; RECQ1 helicase: inactive; FEN1 inh: 14%; TDP1 block: -2%; APEX1 inh: -1%

How did COC(=O)c1c(-c2ccc(OC)cc2)sc2ccccc12 do in these assays?
TDP1 block: 20µM*; APEX1 inh: 42%

Results for O=S(=O)(c1ccccc1C(F)(F)F)N1CCN(c2nc(-c3ccccc3)nc3ccccc23)CC1 ?
FEN1 inh: -9%; TDP1 block: 0%

What do the screens show for `CC1=C(C(=O)O)N2C(=O)[C@@H](NC(=O)[C@@H](N)c3ccc(O)cc3)[C@@H]2SC1`?
BLM helicase inh: 2%[21.4 µM]; RECQ1 helicase: -8%[25.9 µM]; TDP1 block: -14%[56.1 µM]

Results for O=C(CCN1C(=O)S/C(=C\C=C\c2ccccc2)C1=O)Nc1ccc(O)cc1 ?
BLM helicase inh: -7%; FEN1 inh: -2%; TDP1 block: 0%; APEX1 inh: 19%

What do the screens show for `CCSC[C@H](NC(=O)[C@H](C)NC(=O)[C@@H](N)Cc1ccc(O)cc1)C(=O)N[C@@H](CC(=O)O)C(=O)N[C@H](C(=O)N[C@@H](C)C(=O)N[C@H](C(=O)N[C@@H](CSCC)C(=O)N[C@H](C(=O)N[C@H](C(=O)N[C@@H](Cc1cnc[nH]1)C(=O)N[C@@H](CCCNC(=N)N)C(=O)N[C@@H](CC(C)C)C(=O)N[C@@H](C)C(=O)NCC(=O)N[C@@H](CC(C)C)C(=O)N[C@@H](CC(C)C)C(=O)N[C@@H](CO)C(=O)N[C@@H](CCCNC(=N)N)C(=O)N[C@@H](CO)C(=O)NCC(=O)NCC(=O)N[C@H](C(=O)N[C@H](C(=O)N[C@@H](CCCCN)C(=O)N[C@@H](CC(N)=O)C(=O)N[C@@H](CC(N)=O)C(=O)N[C@@H](Cc1ccccc1)C(=O)N[C@H](C(=O)N1CCC[C@H]1C(=O)N[C@H](C(=O)N[C@@H](CC(N)=O)C(=O)N[C@H](C(=O)NCC(=O)N[C@@H](CO)C(=O)N[C@@H](CCCCN)C(=O)N[C@@H](C)C(=O)N[C@@H](Cc1ccccc1)C(N)=O)C(C)C)[C@@H](C)O)C(C)C)C(C)C)C(C)C)[C@@H](C)O)C(C)C)[C@@H](C)O)[C@@H](C)O`?
BLM helicase inh: 3%; RECQ1 helicase: -4%; TDP1 block: 11%; APEX1 inh: 0%

How did CCN1/C(=C/C(C)=C/c2sc3ccccc3[n+]2CC)Sc2ccccc21 do in these assays?
BLM helicase inh: inconclusive; RECQ1 helicase: 13µM*; FEN1 inh: 7.1µM*; TDP1 block: 8%; APEX1 inh: -14%

How did NC(=O)[C@H]1CC2(CC(c3cccc(NC(=O)[C@H]4CCC(=O)N4)c3)=NO2)CN1C(=O)c1ccccc1 (some centres not stated) do in these assays?
BLM helicase inh: -7%; RECQ1 helicase: inactive; FEN1 inh: 79µM*; TDP1 block: 14µM*; APEX1 inh: inconclusive

What do the screens show for `Cc1ccc(CNc2ccc(O)cc2)cc1`?
BLM helicase inh: 25µM*; RECQ1 helicase: -11%; FEN1 inh: inconclusive; TDP1 block: 5%; APEX1 inh: -9%

Results for CCCCN(C(=O)c1cccc(-n2cccc2)c1)c1c(N)n(CCC)c(=O)[nH]c1=O ?
FEN1 inh: -2%; TDP1 block: 50µM*; APEX1 inh: -89%

Results for Cc1nc(Nc2ccccc2)c2nc(-c3ccccc3)n(CCCN3CCCCC3C)c2n1 (configuration not stated) ?
BLM helicase inh: 0%; RECQ1 helicase: 0%; TDP1 block: 3%; APEX1 inh: inconclusive

How did CCc1ccc(CNC(=O)c2c(C)oc3ncn(CC(C)C)c(=O)c23)cc1 do in these assays?
BLM helicase inh: -9%; FEN1 inh: -22%; TDP1 block: -5%

What do the screens show for `O=C1/C(=C\c2ccco2)SC(=S)N1C1CCS(=O)(=O)C1` (configuration not stated)?
BLM helicase inh: -15%; RECQ1 helicase: inconclusive; FEN1 inh: -27%; TDP1 block: -5%; APEX1 inh: 20µM*

What do the screens show for `O=C(/C=C\c1ccc(O)c(O)c1)O[C@@H](Cc1ccc(O)c(O)c1)C(=O)O`?
BLM helicase inh: -1%; RECQ1 helicase: -16%; APEX1 inh: 2.5µM*

What do the screens show for `Cc1ccc[n+](-c2[nH]c(=O)sc2/C=N/N=C(\[O-])c2cccnc2)c1`?
BLM helicase inh: -5%; FEN1 inh: 15%; TDP1 block: 50µM*; APEX1 inh: -3%

How did CN(CCCC1CCCC1)C(=O)c1cc(COc2c(F)cccc2F)on1 do in these assays?
BLM helicase inh: -16%; FEN1 inh: inconclusive; TDP1 block: 79µM*; APEX1 inh: -40%
